Screening data as filed in PubChem.
This is a sample that favours compounds with a hit; in the whole collection about 21% have one here.
D3 antag: qHTS of D3 Dopamine Receptor Antagonist: qHTS. D(3) dopamine receptor (Homo sapiens), P35462. max response, negative = inhibition, %. D3R cells, DiscoveRx beta-arrestin luminescence, antagonist mode; stronger effect = lower value. hit rate 2.5% among 360,000; in the data active means max response below about -50%; inconclusive means no clear call, values can overlap the other calls; further: on the % scale 0 is the no-effect control and ±100 the full control effect
Target sequence (P35462 whole entry, looked up): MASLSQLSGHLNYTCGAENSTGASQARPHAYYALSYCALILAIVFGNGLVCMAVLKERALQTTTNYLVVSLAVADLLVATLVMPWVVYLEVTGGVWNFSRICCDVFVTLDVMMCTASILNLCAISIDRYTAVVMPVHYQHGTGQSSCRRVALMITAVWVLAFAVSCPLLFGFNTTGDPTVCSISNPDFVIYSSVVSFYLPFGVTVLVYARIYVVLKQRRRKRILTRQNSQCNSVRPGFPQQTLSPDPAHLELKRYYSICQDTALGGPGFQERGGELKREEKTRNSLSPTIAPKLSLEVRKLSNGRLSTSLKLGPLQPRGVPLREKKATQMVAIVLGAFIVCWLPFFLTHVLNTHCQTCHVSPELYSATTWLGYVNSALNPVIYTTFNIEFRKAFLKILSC
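Cells plated overnight at 1500 cells/well, then exposed to library compounds with dopamine controls for 90 minutes at 37 degrees C. DiscoveRx reagent added for 30–60 minutes at room temperature; luminescence read, quantitative HTS format.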
DRD3 agonist: qHTS of D3 Dopamine Receptor Agonist: qHTS; D(3) dopamine receptor (Homo sapiens), P35462; D3R DiscoveRx beta-arrestin cells, luminescence, 90 min; max activation, %; hit rate 0.58% among 410,000; AID 652048, 2013; in the data active means max activation above about 30%; further: 0% is about no effect
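Agonist-mode cell screen: cells plated at 1500/well and incubated overnight at 37 °C, then exposed to library compounds for 90 min at 37 °C. Detection reagent was added for 30–60 min at room temperature, and luminescence was read.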
ClpP mod: qHTS Assay for Activators of ClpP. ATP-dependent Clp protease proteolytic subunit (Bacillus subtilis (strain 168)), P80244. purified B. subtilis ClpP, FRET peptide cleavage, 20 min. Potency, µM (doses to about 57.5 µM), without a hit: at the highest dose activity change, negative = active. hit rate 1.9% among 340,000; active means well fitted falling curve with a large enough effect; inconclusive means small, poorly fitted or top-dose-only effect; inactive means no such curve, though single readings can be large or run the other way; further: potency means the concentration at half of the fitted maximal effect; the source files actives as falling curves though it sought activators and does not explain the sign; nearly all actives have a fitted effect of over 65% in size
Target sequence (P80244 whole entry, looked up): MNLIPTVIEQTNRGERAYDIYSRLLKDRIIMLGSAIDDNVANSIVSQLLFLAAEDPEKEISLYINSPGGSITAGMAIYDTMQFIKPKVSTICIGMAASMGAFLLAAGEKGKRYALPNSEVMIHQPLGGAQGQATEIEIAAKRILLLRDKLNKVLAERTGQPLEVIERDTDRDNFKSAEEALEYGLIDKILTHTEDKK
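Buffer: 100 mM Tris/HCl pH8, 100 mM KCl, 0.05% low protease BSA, 2.5% glycerol, 0.01% Tween-20. ClpP 10 microg/mL final; 20 min RT; delta FRET normalized to ADEP and DMSO controls.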
IL1B secr inh: qHTS for Inhibitors of Inflammasome Signaling: IL-1-beta AlphaLISA Primary Screen | AID 743279, 2014 | activity change, % at 57.5 µM | hit rate 4.7% among 360,000 | THP-1 LPS/ATP IL-1B secretion, AlphaLISA, 16 h; stronger effect = lower value; in the data active means activity change below about -50%; inconclusive means mostly about -30% to -49%; further: on the % scale 0 is the no-effect control and ±100 the full control effect
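Secreted IL-1B measured by AlphaLISA bead assay after 16 h compound exposure of THP-1 cells; compounds (final up to 57.5 uM) added 1 h before LPS (250 ng/mL) and ATP (1.25 mM) stimulation; lower signal means less secretion.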
TDP1 cell CPT: qHTS for Inhibitors of human tyrosyl-DNA phosphodiesterase 1 (TDP1): qHTS in cells in presence of CPT. Potency, µM (doses to about 46.2 µM), inactives show at the highest dose activity change, negative = growth inhibition, usual class: inhibitors. AID 686979, 2013. hit rate 12% among 420,000. chicken DT40 Tdp1-/-;hTDP1 cells + 20 nM CPT, ATP luminescence, 48 h; further: potency means the concentration at half of the fitted maximal effect; on the % scale 0 is the no-effect control and ±100 the full control effect; nearly all actives have a fitted effect of over 55% in size
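Chicken DT40 Tdp1-/- cells complemented with human TDP1, 400 cells/well, exposed to compounds plus 20 nM camptothecin for at least 48 h at 37 C; viability read as ATP content by CellTiter-Glo luminescence.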
DT40 TDP1 no CPT: qHTS for Inhibitors of human tyrosyl-DNA phosphodiesterase 1 (TDP1): qHTS in cells in absence of CPT; DT40 Tdp1-/- hTDP1 cells, no CPT, ATP luminescence, 48 h; Potency, µM (doses to about 46.2 µM), without a hit: at the highest dose activity change, negative = growth inhibition, usual class: inhibitors; hit rate 15% among 420,000; further: potency means the concentration at half of the fitted maximal effect; on the % scale 0 is the no-effect control and ±100 the full control effect; nearly all actives have a fitted effect of over 55% in size
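Chicken DT40 Tdp1-/- cells stably complemented with human TDP1 were seeded at 400 cells/well with DMSO in place of 20 nM camptothecin. After compound pinning, cells grew at least 48 hr at 37 °C; viability read by CellTiter-Glo luminescence.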
An asterisk follows results filed as active; [ ] = remark or other dose. Unless noted, the call rests on the fitted dose curve; in most records, active means well fitted inhibition curve with a large enough effect; inconclusive means small, poorly fitted or top-dose-only effect; inactive means flat fitted curve, though single readings scatter.

`O=C(Nc1cccnc1)C1Cc2c(-c3ccccc3Oc3ccccc3)ccnc2O1` (stereo not given) gave D3 antag 12.6, DRD3 agonist 12.8, ClpP mod -4.8%, IL1B secr inh inconclusive, TDP1 cell CPT inconclusive and DT40 TDP1 no CPT 23.1µM*.
CCN(CC)C1CCN(C(=O)c2cnn(-c3nccc(-c4ccco4)n3)c2C(C)C)C1 (stereo not given) was read as TDP1 cell CPT -1.1%[9.04 µM] and DT40 TDP1 no CPT 0.9%.
Screening O=C(Cc1c[nH]c2ccccc12)N/N=C/c1ccc(F)cc1 returned D3 antag -6.2, DRD3 agonist -4.0, ClpP mod 0.4%, IL1B secr inh -14.6, TDP1 cell CPT 16.4µM* and DT40 TDP1 no CPT 20.6µM*.
For Cc1ccc2occ(/C=N/NC(=O)c3ccc(O)cc3)c(=O)c2c1 the results were D3 antag -16.3, DRD3 agonist -1.3, ClpP mod 50.8%, IL1B secr inh 0.0, TDP1 cell CPT inconclusive and DT40 TDP1 no CPT inconclusive.
CCOc1ccc(S(=O)(=O)N2CCOCC2)cc1NC(=O)c1ccc(N2CCCC2=O)cc1 was read as D3 antag -9.8, DRD3 agonist -15.4, ClpP mod -2.3%, IL1B secr inh -14.9, TDP1 cell CPT inconclusive and DT40 TDP1 no CPT -24.4%.
Screening CC(=O)N1c2ccccc2Sc2ccc3ccccc3c21 returned D3 antag 0.7, DRD3 agonist 0.6, ClpP mod -1.2%, IL1B secr inh -18.9, TDP1 cell CPT inconclusive and DT40 TDP1 no CPT inconclusive.
For Cc1ccc2c(c1)nnn2C1CCN(CC(=O)N(c2ccccc2)c2ccccc2)CC1 the results were D3 antag -6.1, DRD3 agonist -8.0, ClpP mod -12.0%, IL1B secr inh inconclusive, TDP1 cell CPT 13µM* and DT40 TDP1 no CPT 13µM*.
Cc1cc(/C=N/N2CCN(C)CC2)c(C)n1-c1ccccc1F was read as D3 antag -70.7*, DRD3 agonist -9.2, ClpP mod -1.9%, IL1B secr inh -11.3, TDP1 cell CPT -28.1% and DT40 TDP1 no CPT -10.8%.
`O=C(O)c1ccc(S(=O)(=O)NC2CCCCC2)cc1` gave D3 antag -59.4*, DRD3 agonist -0.2, ClpP mod -1.9%, IL1B secr inh 0.8, TDP1 cell CPT -17.3% and DT40 TDP1 no CPT -0.8%.
Screening CC(C)[C@H](NC(=O)c1ccccc1Cl)C(=O)Nc1nc(-c2ccccn2)cs1 returned D3 antag 3.4, DRD3 agonist 6.1, ClpP mod -1.4%, IL1B secr inh 70.5, TDP1 cell CPT 5.8µM* and DT40 TDP1 no CPT 5.8µM*.
For Cc1cccc(-c2cc3nc(C)cc(C)n3n2)c1 the results were D3 antag -1.0, DRD3 agonist -1.8, IL1B secr inh 55.7, TDP1 cell CPT 0.6% and DT40 TDP1 no CPT inconclusive.
`CCC(=O)Nc1ccc2c(c1)nc(CCN1CCC(C)CC1)n2C` gave D3 antag -20.4, DRD3 agonist -14.2, ClpP mod -2.2%, IL1B secr inh -11.2, TDP1 cell CPT -10.1% and DT40 TDP1 no CPT 18.5%.
CCOc1ccc(NC(=O)N2CCN(c3nnc(C)c4c(C)n(-c5ccccc5)nc34)CC2)cc1 was read as DRD3 agonist -0.5, ClpP mod -4.8%, TDP1 cell CPT -16.8% and DT40 TDP1 no CPT -5.9%.
CCCCCNC(=O)C1CCC(Cn2c(=O)c3sccc3n(CC)c2=O)CC1 (stereo not given) was read as DRD3 agonist -16.8, ClpP mod -1.2%, TDP1 cell CPT inconclusive and DT40 TDP1 no CPT inconclusive.
`CCOc1ccc(OCC)c(NC(=O)c2cnn(-c3ccc(F)cc3)c2-n2cccc2)c1` gave DRD3 agonist 2.5 and ClpP mod inconclusive.
`CC(C)C(=O)N1CCN(c2ccccc2NC(=O)c2cccc3ccccc23)CC1` gave D3 antag 8.4, DRD3 agonist 9.6, IL1B secr inh 14.6, TDP1 cell CPT inconclusive and DT40 TDP1 no CPT 16.4µM*.
For CCOC1=C2CN(S(=O)(=O)c3ccc(C)cc3)C(c3cccc(Cl)c3)CC2N(S(=O)(=O)c2ccc(C)cc2)C(c2ccncc2)C1 (stereo not given) the results were D3 antag -19.7, DRD3 agonist -12.7, ClpP mod -2.5%, IL1B secr inh 5.7, TDP1 cell CPT 14.6µM* and DT40 TDP1 no CPT 16.4µM*.
Screening COc1cccc(C2=NOC(C(=O)NCc3cccs3)C2)c1 (stereo not given) returned D3 antag 22.3, DRD3 agonist -1.5, ClpP mod -0.6%, IL1B secr inh 14.6, TDP1 cell CPT 20.6µM* and DT40 TDP1 no CPT 14.6µM*.
`CN(C)CCCN(C(=O)COc1ccccc1)c1nc2ccc(Cl)cc2s1` gave D3 antag -14.4, DRD3 agonist -15.1, IL1B secr inh -51.1*, TDP1 cell CPT inconclusive and DT40 TDP1 no CPT inconclusive.
Cc1c(C(=O)OCCOC(C)C)[nH]c2c1C(=O)CC(c1ccco1)C2 (stereo not given) was read as D3 antag -27.7, DRD3 agonist -6.0, ClpP mod -0.4%, IL1B secr inh 97.0, TDP1 cell CPT 0.0231µM* and DT40 TDP1 no CPT 0.0052µM*.
COc1cccc(Cn2c(=O)c(-c3ccccc3)nc3cncnc32)c1 was read as TDP1 cell CPT inconclusive and DT40 TDP1 no CPT -25.6%.
Screening Cc1ccc(-c2cc(=O)c3cc(F)ccc3[nH]2)cc1 returned D3 antag -12.3, DRD3 agonist 2.2, ClpP mod -7.2%, IL1B secr inh 30.9, TDP1 cell CPT 23.1µM* and DT40 TDP1 no CPT inconclusive.
For O=C1/C(=C/c2ccc([N+](=O)[O-])cc2)C=C(c2ccccc2)N1c1ccc(O)cc1 the results were D3 antag inconclusive, DRD3 agonist -12.2, ClpP mod -1.4%, IL1B secr inh -99.3*, TDP1 cell CPT 5.17µM* and DT40 TDP1 no CPT 2.91µM*.
